Source: PubChem (National Center for Advancing Translational Sciences (NCATS))
Nrf2 block = Nrf2 pathway inhibition; A549 ARE-Fluc reporter, luciferase luminescence, 18-24 h; Potency, µM (highest dose often 46 µM), without a hit: at the highest dose activity change, negative = inhibition, actives largely listed as inhibitors; 360,000 compounds, 2.1% hits; AID 504444; further: on the % scale 0 is the no-effect control and ±100 the full control effect; nearly all actives have a fitted effect of over 60% in size
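A549 ARE_Fluc cells, 5000/well, 5% FBS OPTI-MEM; compounds in dose-response, 18-24 h at 37 °C/5% CO2; CellTiter-Fluor viability read (Ex 405/Em 525), then BugLite luciferase luminescence = Nrf2 activity.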
S2 tox = viability counter-screen for ATXN expression inhibitors | S2 cells (HEK-293 line with an ATXN2-luciferase reporter) viability, CellTiter-Fluor protease fluorescence, 24 h | Potency, µM (series often up to 56.7 µM), most hits filed as cytotoxic | 400,000 compounds, 0.49% hits; further: nearly all actives have a fitted effect of over 40% in size
TGFb SMAD3 inh = inhibitors of TGF-b signaling | HepG2 CAGA-GFP TGF-b/SMAD3 reporter, GFP fluorescence, 18 h; TGF-beta stimulated, 500 pg/mL final | Potency, µM (series often up to 46.1 µM), without a hit: at the top dose activity, negative = inhibition, usual class: inhibitors | 410,000 compounds, 1.2% hits | AID 588855; further: on the % scale 0 is the no-effect control and ±100 the full control effect; nearly all actives have a fitted effect of over 65% in size
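GFP signal (ex488/em500-530) from TGF-beta-stimulated HEPG2 CAGA-GFP cells, 500 pg/mL final, 18 h at 37 degrees C in DMEM plus 1% FBS, normalized to unstimulated and DMSO-stimulated controls.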
ATXN2 expr inh = ATXN2 expression inhibition; Potency, µM (doses to about 57 µM), without a hit: top-dose activity change, negative = inhibition, usual class: inhibitors; HEK-293 ATXN2-luciferase reporter, luminescence, 24 h; 360,000 compounds, 0.72% hits; AID 1745845; further: on the % scale 0 is the no-effect control and ±100 the full control effect; nearly all actives have a fitted effect of over 55% in size
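ATXN2-luciferase reporter cells (luciferase flanked by upstream and downstream ATXN2 gene portions) were treated 24 h at 37 °C with compounds at up to 57 uM. SteadyGlo luminescence gave expression; GF-AFC fluorescence gave viability.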
HepG2 viability = HepG2 cytotoxicity, counter-screen for TGF-b inhibitors; HepG2 CAGA-GFP viability, ATP luminescence, 18 h; Potency, µM (titrated, usually from 46.1 µM), inactives show at the highest dose activity change, negative = cytotoxicity, hits mostly cytotoxic; 410,000 compounds, 0.76% hits; AID 588856
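HepG2 CAGA-GFP cells (1000/well, DMEM with 1% FBS) received compound, then TGF-beta at 500 pg/mL final, and were incubated 18 hours at 37 degrees C. Viability was read by CellTiter-Glo luminescence. Media-only wells were set as complete cell-killing and DMSO as no toxicity.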
A549 tox = A549 cytotoxicity, counter-screen for Nrf2 inhibitors; A549 ARE-Fluc cells, CellTiter-Fluor viability, 18-24 h; Potency, µM (doses to about 46 µM), without a hit: top-dose activity change, negative = cytotoxicity, actives largely listed as inhibitors; 390,000 compounds, 0.16% hits; further: on the % scale 0 is the no-effect control and ±100 the full control effect
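A549 ARE_Fluc cells in 5% FBS OPTI-MEM were exposed to compounds in concentration-response for 18-24 h at 37 deg C. Viability was read by CellTiter-Fluor fluorescence (Ex 405/Em 525) after 30 min, before the luciferase read.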
* = called active by the depositor; i = inactive; ? = inconclusive; . = not tested or not shown; [ ] = remark or other dose. The list is not random: actives were taken first. Their share in the collection is about 3.8%. The call rests on the fitted dose curve; in most records, active means well fitted curve in the direction sought with a large enough effect; inconclusive means small, poorly fitted or top-dose-only effect, or another doubt; inactive means no such curve, though single readings can be large; an effect the other way counts as inactive or inconclusive. Potency means the concentration at half of the fitted maximal effect.

SMILES	Nrf2 block	S2 tox	TGFb SMAD3 inh	ATXN2 expr inh	HepG2 viability	A549 tox
CCOc1ccc(Nc2nc(Cc3nnc(SCC(=O)NC4CCCCC4)n3C)cs2)cc1	?	i	0.0%	3.0%	1.5%	-4.1%
Cc1ccc(NC(=O)c2ccc(F)c(S(=O)(=O)N3CCOCC3)c2)cc1F	13µM*	i	?	-15.2%	-19.1%	-22.8%
COc1ccc(CCNC(=O)CCCn2c(=O)c3ccccc3n(Cc3cccc(Cl)c3)c2=O)cc1OC	?	.	11.2µM*	?	-37.2%	-15.1%
Cc1nn(C)cc1/C=N/NC(=O)CSc1ccccn1	0.8%	i	7.1%	-3.3%	-4.4%	-2.2%
CCCCn1nnnc1C(c1cc2ccccc2o1)N1CCN(c2cc(C)nc3ccccc23)CC1 (stereo not drawn)	.	4.47µM*	.	?	.	.
CC(C)N(C(=O)N1CCN(c2ccnc3cc(Cl)ccc23)CC1)C(C)C	9.2µM*	?	0.0%	25.1µM*	0.6%	-3.6%
CC1=C(C)/C(=N\OS(=O)(=O)c2ccccc2)C=CC1=O	?	11.2µM*	?	10µM*	14.1µM*	-15.0%
C=C(C(=O)c1ccccc1)C(NC(C)(C)C)c1ccccc1 (stereo not drawn)	?	?	?	7.52µM*	-88.9%	?
COc1ccc(OC)c(S(=O)(=O)NCCc2csc3nc(-c4ccccc4)nn23)c1	.	.	-23.5%	.	-20.0%	-0.3%
CC1=NNC(=O)/C1=C\c1cn(-c2ccccc2)nc1-c1ccc(Cl)cc1	13µM*	.	3.55µM*	12.6µM*	-94.2%	20.6µM*
CC(C(=O)Nc1ccccc1)c1ccc(-c2ccccc2)c(F)c1 (stereo not drawn)	10.3µM*	i	?	-28.6%	-8.3%	-29.9%
COc1ccc(OCCN2CCC(C(=O)NC(c3ccc(F)cc3)c3ccc4ccccc4n3)CC2)cc1 (stereo not drawn)	.	?	20µM*	?	11.2µM*	.
COC(=O)[C@@]1(Cc2ccccc2)[C@H]2C(=O)N(Cc3ccccc3)C(=O)[C@H]2[C@H]2CN=C(SCc3ccccc3)N21	-25.5%	i	?	-3.9%	-30.1%	-6.6%
COc1cc(CC(=O)Nc2nc(-c3ccccc3)c(C(C)=O)s2)cc(OC)c1OC	20.6µM*	i	?	-16.0%	15.3%	-11.4%
CCCCCC(=O)NNC1CC(=O)N(c2cccc(OCC)c2)C1=O (stereo not drawn)	-8.6%	i	1.8%	3.9%	5.2%	5.7%
CCOC(=O)C1CCCN(C(=O)Cc2ccc(OC)c(OC)c2)C1 (stereo not drawn)	-13.1%	i	9.7%	4.5%	-36.6%	-3.1%
CC1=C(C(=O)N2CCCCCC2)CC(CC(=O)NCCCN(C)C)C(=O)N1Cc1ccc(F)cc1 (stereo not drawn)	.	i	.	-1.1%	.	.
Cc1ccc(NC(=O)c2c(NC(=O)C(F)(F)F)sc3c2CCCCC3)cc1	2.59µM*	.	1.12µM*	.	-59.9%	?
O=c1[nH]nc(Sc2ncc([N+](=O)[O-])s2)n1-c1ccc2c(c1)OCCO2	.	.	.	12.2µM*	.	.
O=C(O)COc1ccc(-c2nccc(-c3ccccn3)n2)cc1	2.06µM*	i	9.3%	?	-2.5%	-0.9%
CN(C)c1ccc(C(=O)N/N=C/c2cc(Br)cc(Br)c2O)cc1	13µM*	i	?	3.55µM*	-31.7%	-12.5%
CCCNc1nc2c(c(=O)n(C)c(=O)n2C)n1CCc1ccccc1	4.11µM*	i	-7.9%	-20.4%	-22.4%	-17.7%
O=c1cc(-c2ccccc2)oc2ccc(Cl)cc12	12.8%	i	4.2%	1.9%	-1.5%	-1.4%
CC(C)c1ccc(NC(=O)Nc2nc(C(C)N)cs2)cc1 (stereo not drawn)	.	.	17.8µM*	?	-84.9%	.
COC(=O)Nc1sc2c(c1C(=O)NC1CC1)CCCCCC2	6.9%	i	3.3%	-7.6%	-4.8%	-8.8%
SMILES	Nrf2 block	S2 tox	TGFb SMAD3 inh	ATXN2 expr inh	HepG2 viability	A549 tox
Cc1ccccc1C(=O)Nc1cccc(-c2cn3cccnc3n2)c1	.	i	29.6%	-8.2%	0.3%	-0.2%
O=C(Nc1cccc(C(F)(F)F)c1)C1CCCN(S(=O)(=O)c2cccc3nsnc23)C1 (stereo not drawn)	?	i	6.31µM*	-12.1%	-17.3%	0.4%
Cc1cccc(N2CCN(C(=O)NC3CCCCC3)CC2C)c1 (stereo not drawn)	-9.8%	?	-0.7%	22.4µM*	-9.7%	-6.9%
O=Nc1c(O)n(Cc2ccc(Cl)cc2)c2ccccc12	-13.5%	i	-14.7%	-16.0%	-57.3%	-12.2%
O=C(CSc1nnc(Cc2ccccc2)n1Cc1ccco1)NC12CC3CC(CC(C3)C1)C2	25.9µM*	?	?	-17.9%	-25.4%	-14.7%[1.84 µM]
CC1C(=O)OC2C1CCC1(C)CCC(=O)C(C)C21 (stereo not drawn)	-10.6%	?	-7.1%	-17.7%	0.4%	9.0%
CCCCCCN1C[C@@H](O)[C@H](n2cc(C3CC3)nn2)C[C@@H]1c1ccc(OC)cc1	.	i	-0.6%	4.8%	-18.2%	.
O=c1c2cc(NC(=S)NCCN3CCCCCC3)ccc2nc2n1CCCCC2	?	i	-1.0%	-16.0%	-0.7%	11.8%
Cc1ccc(O)c(C(=O)c2coc(=N)c(C(=O)NC(C)C)c2)c1	-0.2%	i	2.5%	-15.4%	0.5%	-4.4%
Cc1ccc(NC(=O)c2ccc([N+](=O)[O-])o2)cc1C	-7.2%	?	?	-10.8%	-38.8%	?
O=C(Nc1nc(-c2cccs2)cs1)c1ccc(S(=O)(=O)N2CCCCC2)cc1	20.6µM*	i	?	-26.5%	-37.0%	-5.1%
O=C(c1ccc(Cl)cc1)n1nc(-c2ccco2)nc1NCc1cccs1	8.4%	i	-3.1%	0.0%	-36.8%	0.5%
COc1ccc(C(=O)OCC(=O)NCCN2C(=O)CSC2=O)cc1	-1.1%	i	8.6%	2.0%	-2.8%	3.4%
O=C(NCc1ccncc1)c1cccc(S(=O)(=O)Nc2ccc(SC(F)F)cc2)c1	14.6µM*	i	-13.2%	0.9%	7.2%	-20.8%
